Shown are actives, neighbours in structure and some others; about 2.9% of the full set was active somewhere.
Fam108B inh = mouse Fam108B serine hydrolase inhibitors, primary screen, counter-screen for RBBP9 inhibitor project, biochemical, fluorescence polarization. recombinant Fam108B, FP-Rh probe fluorescence polarization. inhibition, % at 9.51 µM. 300,000 tested, 0.33% active. AID 1947, 2009;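 active = inhibition above the screen mean inhibition plus 3 SD, computed separately per campaign, cut at about 18% in these data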;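 also: inhibitors lower polarization as less probe binds the enzyme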
pPAFAH FP inh = pPAFAH enzyme inhibitors, primary screen, biochemical, fluorescence polarization, human; recombinant pPAFAH, FP-rhodamine probe fluorescence polarization; inhibition, % at 3.39 µM; 330,000 tested, 1.5% active; AID 463082, 2010;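 active = inhibition above the mean inhibition across the screen plus 3 SD, cut at about 25% in these data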;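 also: inhibitors block binding of the rhodamine activity-based probe so polarization drops; 0% = enzyme with DMSO and 100% = wells lacking pPAFAH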
Target sequence (Q13093 whole entry, looked up): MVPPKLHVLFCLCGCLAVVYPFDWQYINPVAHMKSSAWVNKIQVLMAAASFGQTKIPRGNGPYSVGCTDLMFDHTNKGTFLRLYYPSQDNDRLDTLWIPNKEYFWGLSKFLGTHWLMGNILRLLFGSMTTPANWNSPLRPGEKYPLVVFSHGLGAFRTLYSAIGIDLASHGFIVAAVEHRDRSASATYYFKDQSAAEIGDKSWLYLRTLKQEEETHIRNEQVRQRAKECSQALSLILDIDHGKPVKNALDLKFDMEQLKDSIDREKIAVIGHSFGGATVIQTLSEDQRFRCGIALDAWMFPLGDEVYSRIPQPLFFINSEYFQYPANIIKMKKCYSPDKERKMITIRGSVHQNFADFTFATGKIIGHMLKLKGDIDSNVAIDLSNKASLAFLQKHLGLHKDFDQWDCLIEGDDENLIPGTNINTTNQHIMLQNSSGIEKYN
PAFAH2 inh = PAFAH2 enzyme inhibitors, primary screen, biochemical, fluorescence polarization, human | 340,000 tested, 0.99% active | inhibition, % at 3.39 µM | Platelet-activating factor acetylhydrolase 2, cytoplasmic (Homo sapiens), Q99487 | recombinant PAFAH2, FP-rhodamine activity probe;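 active = inhibition above the mean over all tested compounds plus 3 SD, cut at about 30% in these data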;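 also: inhibitors block probe labeling of enzyme so polarization drops; 0% = enzyme with DMSO and 100% = wells lacking PAFAH2 protein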
PAFAH1B2 FP inh = PAFAH1B2 enzyme inhibitors, primary screen, biochemical, fluorescence polarization, human. Platelet-activating factor acetylhydrolase IB subunit alpha2 (Homo sapiens), P68402. recombinant PAFAH1B2, FP-rhodamine activity probe. inhibition, % at 3.39 µM. 340,000 tested, 1.2% active;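 active = inhibition above the mean of all tested compounds plus 3 SD, cut at about 24% in these data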;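 also: 0% = enzyme with DMSO and 100% = wells lacking PAFAH1B2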
PAFAH1B3 inh = PAFAH1B3 enzyme inhibitors, primary screen, biochemical, fluorescence polarization, human; 340,000 tested, 0.28% active; recombinant PAFAH1B3, FP-rhodamine probe; Platelet-activating factor acetylhydrolase IB subunit alpha1 (Homo sapiens), Q15102; inhibition, % at 3.39 µM;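 active = inhibition above the screen-wide average of all tested compounds plus 3 SD, cut at about 25% in these data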;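 also: 0% = enzyme with DMSO only and 100% = wells lacking PAFAH1B3 protein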
Target sequence (Q15102 whole entry, looked up): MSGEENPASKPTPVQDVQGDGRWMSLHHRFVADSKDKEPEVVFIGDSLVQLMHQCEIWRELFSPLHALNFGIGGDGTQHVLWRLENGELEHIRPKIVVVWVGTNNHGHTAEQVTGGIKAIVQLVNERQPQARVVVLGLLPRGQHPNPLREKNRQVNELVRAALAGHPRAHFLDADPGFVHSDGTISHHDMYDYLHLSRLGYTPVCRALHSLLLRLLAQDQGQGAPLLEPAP
PME-1 inh = PME-1 inhibitors via competitive probe labeling, primary screen, biochemical, fluorescence polarization, FP-Rh probe, HTS; Protein phosphatase methylesterase 1 (Homo sapiens), Q9Y570; recombinant PME-1; inhibition, % at 5.9 µM; 320,000 tested, 0.53% active; AID 2130, 2009;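 active = inhibition above the campaign mean of all compounds plus 3 SD, cut at about 26% in these data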;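 also: competitive labeling of PME-1 active site by serine hydrolase directed probe; 0% = PME-1 with DMSO and 100% = wells lacking PME-1 enzyme; inhibitors block probe labeling so polarization falls and inhibition rises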
Fam108b confirm = mouse Fam108b serine hydrolase inhibitors, confirmation, counter-screen for RBBP9 inhibitor project, biochemical, fluorescence polarization, triplicate; shares compounds with Fam108B inh; inhibition, % at 9.51 µM; AID 1978, 2009; recombinant Fam108b, FP-Rh probe fluorescence polarization; 930 tested, 44% active;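 active = inhibition above a limit from the primary screen, the mean over all compounds plus 3 SD, cut at about 19% in these data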;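 also: 0% = median of active Fam108b wells and 100% = catalytically dead S170A mutant; inhibitors free the probe so polarization falls as inhibition rises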
Fam108b inh = inhibition of mouse Fam108b by HTS hits, late-stage follow-up, biochemical, gel-based ABPP, soluble recombinant form; shares compounds with Fam108B inh; fluorophosphonate probe; inhibition, % at 20 µM; 260 tested, 44% active; AID 588649, 2011; in the data active = inhibition above about 40%
Active calls of the source: *; nt = no result given; + = active, no number; ! = repeats disagree.

SMILES	Fam108B inh	pPAFAH FP inh	PAFAH2 inh	PAFAH1B2 FP inh	PAFAH1B3 inh	PME-1 inh	Fam108b confirm	others
O=C(Nc1cccc(C(F)(F)F)c1)Nc1ccc(N2CCCC2)c(S(=O)(=O)Nc2ccccc2Cl)c1	35*	12	-18	18	12	20	32*	Fam108b inh=95*
CCOc1cccc(/C=N/NC(=O)c2cc(-c3cccn3C)n[nH]2)c1O	22*	7	9	8	-2	-2	9
Cc1ccc(NC(=O)COC(=O)Cc2c[nH]c3ccccc23)cc1F	nt	nt	10	3	-2	nt	nt
Oc1ccc(Br)cc1/C=N/n1c(-c2ccccc2)n[nH]c1=S	-3	-6	10	9	6	0	nt
O=C(COc1ccc(-c2ccccc2)cc1)NNC(=O)Nc1ccccc1	nt	0	-7	1	-4	-18	nt
Clc1ccc(C2Nc3cccc4cccc(c34)N2)cc1Cl	24*	6	12	8	17	15	21*
COc1ccc(CCNC(=S)N2CCN(S(=O)(=O)c3ccc(C)cc3)CC2)cc1	1	-5	-2	1	3	3	nt
CSC1=NSC2=NC(=O)/C(=C/c3coc4ccc(O)cc4c3=O)C(=N)N12	28*	29*	12	18	11	-5	17
Cc1ccc(-c2cc(Cc3ccccc3)c(=O)[nH]n2)cc1	-2	9	nt	nt	nt	5	nt
COc1ccc(O)c(-c2cc(-c3cccc(Br)c3)n[nH]2)c1	18*	12	-5	3	16	42*	-3
O=Nc1c(-c2cccc([N+](=O)[O-])c2)nc2ncccn12	5	4	nt	nt	nt	10	nt
O=C(COC(=O)c1ccco1)NCc1ccc2c(c1)OCO2	2	-2	14	2	-1	-2	nt
O=C1C(=O)c2ccc(-c3ccccc3)cc2-c2ccccc21	54*	19	51*	9	58*	16	69*	Fam108b inh=15
OC[C@@H]1CC[C@@H](Cc2ccc(-c3ccccc3)cc2)O1	nt	10	0	4	-4	nt	nt
O=C(O)c1ccccc1C(=O)Nc1ccc(S(=O)(=O)Nc2ccc(F)cc2)cc1	-4	21	0	5	-4	3	nt
Cn1c2ccccc2c(=O)n2c(=O)c3ccccc3cc12	29*	-3	nt	nt	nt	7	6
CC1(C)CC(=O)C2=C(C1)c1c(ccc3ccccc13)NC2c1ccc(C(=O)O)cc1 (stereo unspecified)	-2	5	5	-2	-2	9	nt
Oc1cccc2cc3cccc(O)c3c(O)c12	25*	13	0	1	16	20	4	Fam108b inh=55*
O=[N+]([O-])c1ccc(NN=Cc2cccc(O)c2O)cc1	nt	nt	nt	nt	nt	nt	nt	Fam108b inh=40*
O=[N+]([O-])c1ccc(NN=Cc2ccccc2O)cc1	nt	nt	nt	nt	nt	nt	nt	Fam108b inh=90*
Brc1ccc(C2Nc3cccc4cccc(c34)N2)o1	26*	21	9	7	17	19	8
O=C(NCCNCCO)C1(C(F)(F)F)C/C(=C\CCO)CCCO1 (stereo unspecified)	4	6	4	1	-4	4	nt
CC(=O)c1ccc(S(=O)(=O)N2CCCC(N(C)CCc3ccccn3)C2)cc1 (stereo unspecified)	1	0	4	6	0	-2	nt
CCN(CC)c1ccc(NC(=O)c2cc3c(OC)cccc3[nH]2)cc1	21*	14	8	4	14	20	3
O=C(COc1cc(O)c2c(=O)cc(-c3ccccc3)oc2c1)c1ccccc1	-8	0	-1	5	8	-4	nt
SMILES	Fam108B inh	pPAFAH FP inh	PAFAH2 inh	PAFAH1B2 FP inh	PAFAH1B3 inh	PME-1 inh	Fam108b confirm	others
O=[N+]([O-])c1cc([N+](=O)[O-])c2c(=Nc3ccccc3)n(-c3ccccc3)n(O)c2c1	19*	22	20	17	24	22	27*
NNc1nc2c(-c3ccc(F)cc3)nnn2c2ccccc12	26*	-3	-1	-1	6	5	9
COc1ccc(C)cc1S(=O)(=O)Nc1ccc(F)cc1	-2	3	0	3	-8	3	nt
Cc1cccc(C(=O)OCC(=O)N2CCCCCC2)c1O	nt	3	3	5	0	-9	nt
Cc1ccc(CSCCNC(=O)CCSc2ccccc2)cc1	-6	12	4	41*	0	-8	nt
Oc1cccc(Nc2nc(O)c(/C=C3\C=Nc4ccccc43)s2)c1	44*	28*	-21	15	-249	28*	16
N#Cc1ccc2ccn(CC(=O)NCc3ccccc3)c2c1	33*	2	-1	5	-1	1	4
C/C(=N\NC(=O)c1cccc(Cl)c1)C1C(=O)c2ccccc2C1=O	31*	20	24	13	21	4	34*
CC1=NN(C(N)=S)C(=O)C1N=Nc1c(Br)cc(Br)cc1Br (stereo unspecified)	29*	15	22	2	6	9	33*	Fam108b inh=35
CCN(CC(=O)NCc1ccc(F)cc1)C(=O)CN1CCN(c2ccc(OC)cc2)CC1	2	2	0	7	-1	1	nt
COc1cccc(C(=O)N(Cc2nc(-c3ccc(C)cc3)no2)C(C)C)c1	2	0	-3	2	-9	-6	nt
O=[N+]([O-])c1cccnc1Oc1ccccc1F	1	0	-1	1	-5	5	nt
O=[N+]([O-])c1ccccc1/C=C/C=N/Nc1ccc(S(=O)(=O)Nc2ccc(Cl)cc2)cc1[N+](=O)[O-]	60*	7	12	-14	9	40*	12
CCC(=O)NC(=S)Nc1ccc(NC(=O)c2ccc([N+](=O)[O-])cc2Cl)cc1	34*	2	-7	-2	1	6	5
C/C(=N\NC(=O)CCc1ccccc1)C1C(=O)c2ccccc2C1=O	-2	12	16	7	22	3	nt
Cn1c(N)c(N2CCCCC2)c(=O)n(CC(=O)Nc2cccc(C#N)c2)c1=O	nt	3	-5	6	10	nt	nt
CCN(CC)c1ccc2c(-c3ccc(S(=O)(=O)O)cc3S(=O)(=O)[O-])c3ccc(=[N+](CC)CC)cc-3oc2c1	90*	173*	+	174*	+	+	166*
